Data on ten compounds can be found in PubChem BioAssay (NCI).

Each structure is given as a SMILES string. About 79,000 compounds went through this panel and 15% of them were active in at least one assay; those are over-represented in the sample as a whole. Values without a mark were called inactive. Calls of active or inactive are those of the source. No stated cut-off is given here; in the data, active means growth inhibition above about 70%; inactive means the rest.

Assay [1] is described as follows: NCI Yeast Anticancer Drug Screen. Data for the rad50 strain (AID 155).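 Further: 0% = growth of vehicle-only cultures of the same strain.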 To be noted: S. cerevisiae rad50 strain growth inhibition, hits give high values. In short, it runs like this: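 Readout: growth inhibition relative to vehicle-treated cultures. Compound exposure was carried out in a genetically defined yeast strain deficient in DNA damage repair.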
The nature of assay [2]: NCI Yeast Anticancer Drug Screen. Data for the mec2-1 strain (AID 157). To be noted: S. cerevisiae mec2-1 strain, hits give high values. In short, it runs like this: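 Readout is yeast growth inhibition, normalised to vehicle-treated controls, in the mec2-1 strain exposed to compound.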
Assay [3] in a line: NCI Yeast Anticancer Drug Screen. Data for the sgs1 mgt1 strain (AID 161).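 Further: 0% = growth of cultures given vehicle only.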 To be noted: S. cerevisiae sgs1 mgt1 strain, hits give high values. In outline: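 Yeast cells carrying a defined DNA-repair defect were exposed to test compounds. Growth inhibition was measured relative to vehicle-treated controls.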
Assay [4] in a line: NCI Yeast Anticancer Drug Screen. Data for the cln2 rad14 strain (AID 165).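 Further: 0% = growth equal to vehicle treated cultures.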 To be noted: S. cerevisiae cln2 rad14 strain, hits give high values. In short, it runs like this:
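Relative to vehicle controls, growth inhibition of compound-treated cln2 rad14 yeast was recorded.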

Assay [5] in a line: NCI Yeast Anticancer Drug Screen. Data for the bub3 strain (AID 167). To be noted: S. cerevisiae bub3 mutant strain, hits give high values. In outline: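 Readout: yeast growth inhibition, expressed relative to vehicle-only wells. The test organism is a mutant strain from a panel with lesions in DNA repair or checkpoint genes.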
The nature of assay [6]: NCI Yeast Anticancer Drug Screen. Data for the mlh1 rad18 strain (AID 175). To be noted: S. cerevisiae mlh1 rad18 strain growth inhibition, hits give high values. In short, it runs like this: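 Test agents were incubated with a yeast strain of defined genotype (DNA damage repair defect). Inhibition of growth was derived by comparison with vehicle-exposed cultures.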
Setting [7] is: at 5.0 µM (retest, dose inferred, filed as 0.5).
[8] abbreviates: at 50.0 µM (retest, dose inferred, filed as 5.0).

On to `c1ccc(C(c2ccccc2)c2ccc3ccccc3n2)cc1`, for which the growth inhibition in assay [1] (setting [7]) was -3%; in assay [1] (setting [8]) it was 91% (active); in assay [1] (at 50.0 µM), 18.1%; in assay [2] (setting [7]), -2%; in assay [2] (setting [8]), 71% (active); in assay [2] (at 50.0 µM) it was 40.8%. For the same compound, the growth inhibition in assay [3] (setting [7]) is -4%; in assay [3] (setting [8]), 92% (active); in assay [3] (at 50.0 µM) it was 67.8%; in assay [4] (setting [7]), 2%; in assay [4] (setting [8]) it was 45%; in assay [4] (at 50.0 µM), -15.3%. Further, the growth inhibition is 23% in assay [5] (setting [7]); 58% in assay [5] (setting [8]); 61.4% in assay [5] (at 50.0 µM); -3% in assay [6] (setting [7]); 80% (active) in assay [6] (setting [8]); 37.5% in assay [6] (at 50.0 µM).

As to `CCCn1cc2c(SC)nc(SC)nc2n1`, the growth inhibition in assay [1] (setting [7]) is -1%; in assay [1] (setting [8]) it was 5%; in assay [1] (at 50.0 µM), 98.1% (active); in assay [2] (setting [7]), 0%; in assay [2] (setting [8]) it was 46%; in assay [2] (at 50.0 µM), 98.3% (active). The growth inhibition was -2% in assay [3] (setting [7]); 10% in assay [3] (setting [8]); 97% (active) in assay [3] (at 50.0 µM); 2% in assay [4] (setting [7]); 38% in assay [4] (setting [8]); 87.3% (active) in assay [4] (at 50.0 µM). Besides, the growth inhibition in assay [5] (setting [7]) is 4%; in assay [5] (setting [8]), 99% (active); in assay [5] (at 50.0 µM) it was 99.5% (active); in assay [6] (setting [7]), -3%; in assay [6] (setting [8]) it was 14%; in assay [6] (at 50.0 µM), 98.1% (active).

Turning to `CC(C)C1=CC23CCC4C(C)(C(=O)O)CCCC4(C)C2CC1c1c(O)ccc(O)c13` (stereo not given), the growth inhibition is 30% in assay [1] (setting [7]); 98% (active) in assay [1] (setting [8]); 99.3% (active) in assay [1] (at 50.0 µM); 75% (active) in assay [2] (setting [7]); 100% (active) in assay [2] (setting [8]); 99.3% (active) in assay [2] (at 50.0 µM). The growth inhibition was 51% in assay [3] (setting [7]); 99% (active) in assay [3] (setting [8]); 99.3% (active) in assay [3] (at 50.0 µM); 28% in assay [4] (setting [7]); 98% (active) in assay [4] (setting [8]); 99.2% (active) in assay [4] (at 50.0 µM). Moreover, the growth inhibition in assay [5] (setting [7]) was 31%; in assay [5] (setting [8]), 99% (active); in assay [5] (at 50.0 µM) it was 99.2% (active); in assay [6] (setting [7]), 81% (active); in assay [6] (setting [8]) it was 99% (active); in assay [6] (at 50.0 µM) it was 99% (active).

With `O=C(/C(Cl)=N/O)c1ccccc1`, the growth inhibition in assay [1] (setting [7]) was 80% (active); in assay [1] (setting [8]) it was 99% (active); in assay [1] (at 50.0 µM) it was 98.8% (active); in assay [2] (setting [7]) it was 47%; in assay [2] (setting [8]), 100% (active); in assay [2] (at 50.0 µM), 99.2% (active). Besides, the growth inhibition in assay [3] (setting [7]) is 51%; in assay [3] (setting [8]), 99% (active); in assay [3] (at 50.0 µM), 49.3%; in assay [4] (setting [7]) it was 38%; in assay [4] (setting [8]), 99% (active); in assay [4] (at 50.0 µM), 58%. Moreover, the growth inhibition was 91% (active) in assay [5] (setting [7]); 99% (active) in assay [5] (setting [8]); 99% (active) in assay [5] (at 50.0 µM); 62% in assay [6] (setting [7]); 99% (active) in assay [6] (setting [8]); 50% in assay [6] (at 50.0 µM).

For `CC/C(C)=N/OC(=O)Nc1ccccc1`, the growth inhibition in assay [1] (setting [7]) was 5%; in assay [1] (setting [8]), 0%; in assay [1] (at 50.0 µM) it was 39.1%; in assay [2] (setting [7]) it was -22%; in assay [2] (setting [8]), 5%; in assay [2] (at 50.0 µM) it was 17.2%. Moreover, the growth inhibition was 2% in assay [3] (setting [7]); 20% in assay [3] (setting [8]); 64.7% in assay [3] (at 50.0 µM); 5% in assay [4] (setting [7]); 8% in assay [4] (setting [8]); 11.2% in assay [4] (at 50.0 µM). Further, the growth inhibition is -74% in assay [5] (setting [7]); 2% in assay [5] (setting [8]); 0.05% in assay [5] (at 50.0 µM); 1% in assay [6] (setting [7]); 14% in assay [6] (setting [8]); 34% in assay [6] (at 50.0 µM).

For `COC(=O)C1CCN(Cc2ccccc2)CC1=O` (stereo not given), the growth inhibition was 38% in assay [1] (setting [7]); 57% in assay [1] (setting [8]); 89.3% (active) in assay [1] (at 50.0 µM); 48% in assay [2] (setting [7]); 51% in assay [2] (setting [8]); 92.1% (active) in assay [2] (at 50.0 µM). The growth inhibition in assay [3] (setting [7]) is 77% (active); in assay [3] (setting [8]), 100% (active); in assay [3] (at 50.0 µM) it was 93.2% (active); in assay [4] (setting [7]), 83% (active); in assay [4] (setting [8]) it was 100% (active); in assay [4] (at 50.0 µM), 90% (active). For the same compound, the growth inhibition in assay [5] (setting [7]) was 81% (active); in assay [5] (setting [8]), 98% (active); in assay [5] (at 50.0 µM), 90% (active); in assay [6] (setting [7]), 37%; in assay [6] (setting [8]) it was 47%; in assay [6] (at 50.0 µM) it was 89.9% (active).

Turning to `COc1ccc(/C=C2/C(=O)N(C(=O)c3ccccc3O)N=C2C)cc1OC`, the growth inhibition in assay [1] (setting [7]) is 13%; in assay [1] (setting [8]), 69%; in assay [1] (at 50.0 µM), 66.7%; in assay [2] (setting [7]), -1%; in assay [2] (setting [8]) it was 59%; in assay [2] (at 50.0 µM), 52.9%. For the same compound, the growth inhibition in assay [3] (setting [7]) is 7%; in assay [3] (setting [8]), 61%; in assay [3] (at 50.0 µM), 47.4%; in assay [4] (setting [7]), 22%; in assay [4] (setting [8]), 62%; in assay [4] (at 50.0 µM), 56.5%. For the same compound, the growth inhibition was 17% in assay [5] (setting [7]); 81% (active) in assay [5] (setting [8]); 76.5% (active) in assay [5] (at 50.0 µM); 15% in assay [6] (setting [7]); 79% (active) in assay [6] (setting [8]); 54.6% in assay [6] (at 50.0 µM).

On to `Cc1ccc([S@](=O)c2occc2C=O)cc1`, for which the growth inhibition in assay [1] (setting [7]) is 37%; in assay [1] (setting [8]), 88% (active); in assay [1] (at 50.0 µM), 74.5% (active); in assay [2] (setting [7]), 29%; in assay [2] (setting [8]), 98% (active); in assay [2] (at 50.0 µM) it was 88.5% (active). Moreover, the growth inhibition is 38% in assay [3] (setting [7]); 98% (active) in assay [3] (setting [8]); 84.5% (active) in assay [3] (at 50.0 µM); 23% in assay [4] (setting [7]); 43% in assay [4] (setting [8]); 13.4% in assay [4] (at 50.0 µM). Also, the growth inhibition in assay [5] (setting [7]) is 43%; in assay [5] (setting [8]), 98% (active); in assay [5] (at 50.0 µM), 62.6%; in assay [6] (setting [7]), 41%; in assay [6] (setting [8]) it was 96% (active); in assay [6] (at 50.0 µM), 88.2% (active).

As for `Brc1ccc(N2COc3ccc4ccccc4c3C2)cc1`, the growth inhibition is 9% in assay [1] (setting [7]); -23% in assay [1] (setting [8]); 19.2% in assay [1] (at 50.0 µM); 19% in assay [2] (setting [7]); -1% in assay [2] (setting [8]); 35.5% in assay [2] (at 50.0 µM). Besides, the growth inhibition in assay [3] (setting [7]) is 16%; in assay [3] (setting [8]) it was -4%; in assay [3] (at 50.0 µM), 62.4%; in assay [4] (setting [7]), -17%; in assay [4] (setting [8]) it was -3%; in assay [4] (at 50.0 µM) it was 0.95%. Besides, the growth inhibition was 9% in assay [5] (setting [7]); -3% in assay [5] (setting [8]); 77.9% (active) in assay [5] (at 50.0 µM); 16% in assay [6] (setting [7]); 2% in assay [6] (setting [8]); 46.4% in assay [6] (at 50.0 µM).

As to `COc1ccc(Br)c2c1CC(C(=O)O)CC2` (stereo not given), the growth inhibition in assay [1] (setting [7]) was -29%; in assay [1] (setting [8]), -23%; in assay [1] (at 50.0 µM), 8%; in assay [2] (setting [7]) it was -26%; in assay [2] (setting [8]), 26%; in assay [2] (at 50.0 µM), 4.05%. Further, the growth inhibition in assay [3] (setting [7]) was -33%; in assay [3] (setting [8]), -22%; in assay [3] (at 50.0 µM) it was -10.1%; in assay [4] (setting [7]), 6%; in assay [4] (setting [8]) it was 6%; in assay [4] (at 50.0 µM) it was -17.2%. For the same compound, the growth inhibition in assay [5] (setting [7]) was -13%; in assay [5] (setting [8]), 13%; in assay [5] (at 50.0 µM) it was 11.9%; in assay [6] (setting [7]), -20%; in assay [6] (setting [8]), -19%; in assay [6] (at 50.0 µM), 2.8%.
